Source: PubChem BioAssay

experiment: small-molecule microarray binders of probe aShh, primary screen, biochemical, biotinylated probe, 635/667 nm fluorescence (AID 1114); settings: higher = more signal;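 also: probe is biotin-labelled aShh protein from a stem cell growth factor screen; measures binding of labelled protein to compounds printed on the slide; score merges feature fluorescence at 667 nm with signal-to-noise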

Point of comparison: `[N-]=[N+]=NCc1ccccc1C[C@]1(C(N)=O)N=C(c2ccc(OCCCO)cc2)O[C@H]1c1ccccc1CN=[N+]=[N-]`, composite z-score 0.84. Against it:
- Cc1ccc(S[C@]2(C(=O)NC(C)C)CC(=O)N(C3Cc4ccccc4C3)[C@@H]2c2ccc(CO)cc2)cc1 — lower, -0.421
- C[N+](C)(C)CCCC[C@@H]1NC(=O)[C@H]2C[C@@H](C(=O)NCc3ccc(F)cc3)[C@@H](c3cccc(OCCO)c3)N2C1=O — lower, -0.0904
- C=CCC(OC(C)=O)[C@@H]1[C@@H](N(Cc2ccc(-c3ccccc3)cc2)C(=O)c2ccc(-c3ccccc3)cc2)c2cc(OCCCO)ccc2N1C(=O)Cc1ccc(OC)cc1 (stereo partly specified) — lower, 0.011
- CO[C@@H]1COC(=O)CC=C[C@@H](C)[C@H](OC)COC(=O)CC=C[C@H]1C — lower, 0.0796
- O=C(NCc1ccccc1)[C@@]1(CCS(=O)(=O)c2ccccc2)COC(c2ccc(OCCCO)cc2)=N1 — lower, 0.504
- C=C(CCCC)/C(=C/C[C@@H](OC(=O)c1ccncc1)c1cccc(OCCO)c1)c1cc(C(=O)OC)ccc1OC — lower, -0.138
- CC(C)[Si]1(C(C)C)OCc2cc(C3CC3)nc(-c3ccccc3)c21 — lower, -0.09
- C=CCOC(=O)[C@@H]1[C@H]2C(=O)O[C@H](c3ccccc3)[C@H](c3ccccc3)N2[C@H](c2ccc(OCCOC(=O)[C@H]3C[C@H]4C(=O)N[C@@H](CCCCNC(C)=O)C(=O)N4[C@H]3c3ccc(O)cc3)cc2)[C@@]12C(=O)Nc1ccc(I)cc12 — lower, -0.232
- CC(C)N1CC=CC23O[C@@H]4/C=C\CCCOC(=O)C4[C@H]2C(=O)N(CCCCCO)[C@@H]3C1=O (stereo partly specified) — lower, -0.179
- O=C1O[C@@H](c2ccccc2)[C@@H](c2ccccc2)N2[C@@H](c3ccc(OCCO)cc3)[C@]3(C(=O)Nc4ccc(C#CCCO)cc43)[C@@H](C(=O)N3CCN(c4ncccn4)CC3)[C@H]12 — lower, 0.151
- COC(=O)[C@@]1(Cc2ccc(OC)cc2)[C@H]2c3cc(C(=O)N(C)C)n(CCc4ccc(OC)c(Br)c4)c3C[C@H]2CN1C(=O)c1ccccc1 — higher, 2.03
- CSCC[C@@H]1NC(=O)CC=C[C@@H](C)COC(=O)[C@H](CCSC)NC(=O)CC=C[C@@H](C)COC1=O — lower, 0.0756
- CO[C@@H]1COC(=O)CC=C[C@H](C)COC(=O)[C@H](Cc2ccccc2)NC(=O)CC=C[C@H]1C — lower, 0.0048
- CC(C)(C)OC(=O)CC[C@]1(C(=O)NCCN2CCOCC2)N=C(c2ccc(OCCCO)cc2)O[C@H]1c1ccccc1CN=[N+]=[N-] — lower, 0.0469
- CO[C@H]1O[C@H](CO)[C@@H](OC(=O)Nc2ccc3c(c2)OCO3)[C@H](OC(=O)Nc2ccccc2)[C@@H]1OC(=O)Nc1ccccc1 — lower, 0.0796
- CCc1cccc(NC(=O)O[C@H]2[C@H](OC(=O)Nc3ccccc3)[C@@H](OC(=O)Nc3ccccc3)[C@@H](OC)O[C@@H]2CO)c1 — lower, 0.19
- CC(C)(C)OC(=O)CC[C@@]1(C(=O)NCc2ccccc2)N=C(c2ccc(OCCCO)cc2)O[C@@H]1c1ccccc1 — lower, 0.14
- C=CCNC(=O)[C@H]1[C@@H]2C(=O)O[C@@H](c3ccccc3)[C@@H](c3ccccc3)N2[C@@H](c2ccccc2OCCO)[C@]12C(=O)N(C(=O)OCCOC)c1ccc(C#CCNC(N)=O)cc12 — lower, -0.0011
- CC(=O)NCCCC[C@@H]1NC(=O)[C@@H]2C[C@H](C(=O)NCCCCCCN(C)C)[C@H](c3ccc(O)cc3)N2C1=O — lower, 0.0712
- CCCC=C(CCC)[C@@H](NC(=O)c1ccccc1)c1ccccc1 — lower, 0.217
- C=CCC(OC(C)=O)[C@@H]1[C@@H](N(Cc2ccc(-c3cccc(C(F)(F)F)c3)o2)C(=O)Cc2ccc(F)cc2)c2cc(OCCCO)ccc2N1C(=O)c1ccc(-c2ccccc2)cc1 (stereo partly specified) — lower, 0.0899
- CO[C@H]1COC(=O)[C@@H](C)NC(=O)CC=C[C@@H](C)[C@H](OC)COC(=O)CC=C[C@@H]1C — lower, -0.153
- COc1ccc([Si](C)(C)[C@H]2[C@H](CCO)O[C@@]3(C(=O)N(Cc4ccccc4)c4ccc(N5C(=O)c6cccc7cccc5c67)cc43)[C@@H]2C)cc1 — lower, -0.0769
- O=C/C=C/c1ccc(/C=C/c2ccccc2)cc1 — lower, -0.0886
- O=C(CS)NCCCCCNC(=O)[C@H]1C[C@H]2C(=O)N3CCC[C@H]3C(=O)N2[C@H]1c1ccc(O)cc1 — lower, 0.046
- CO[C@H]1COC(=O)[C@H](C)NC(=O)CC=C[C@@H](C)[C@H](NS(=O)(=O)c2ccc(C)cc2)COC(=O)CC=C[C@@H]1C — lower, -0.0709
- O=C1C[C@@](C(=O)NC2CC2)(c2ccc([N+](=O)[O-])cc2)[C@@H](c2ccc(CO)cc2I)N1CC12CC3CC(CC(C3)C1)C2 — lower, 0.574
- CO[C@H]1O[C@H](CO)[C@@H](OC(=O)CCc2ccccc2)[C@@H]2OC(=O)[C@H](Cc3cccc(Br)c3)C/C=C/C[C@@H](Cc3cccc(Br)c3)C(=O)O[C@@H]12 — lower, 0.103
- Cc1ccc(S[C@]2(C(=O)NCCCN(C)C)CC(=O)N(C3CCCCC3)[C@@H]2c2ccc(CO)cc2I)cc1 — lower, 0.173
- COc1cccc([C@H]2N[C@H](C(=O)O)CC[C@@H]2C)c1 — lower, -0.458
- O=C1O[C@H](c2ccccc2)[C@H](c2ccccc2)N2[C@H]1[C@@H](C(=O)NC[C@H](O)c1ccccc1)[C@]1(C(=O)Nc3ccc(C#CC4(O)CCCCCC4)cc31)[C@H]2c1ccc(OCCO)cc1 — lower, -0.106
- CCCC[C@@H]1C[C@H]1[C@@H](NC(=O)c1cccs1)c1ccc(Cl)cc1 — lower, -0.0578
- Cc1ccc(N2C(=O)c3ccccc3[C@@H](C(=O)NCC(F)(F)F)[C@@H]2c2ccc(CO)cc2)nc1 — lower, -0.0626
- COCCOC(=O)N1C(=O)[C@@]2(c3cc(C#CCNC(N)=O)ccc31)[C@H](c1ccc(OCCO)cc1)N1[C@H](c3ccccc3)[C@H](c3ccccc3)OC(=O)[C@H]1[C@@H]2C(=O)Nc1nc2ccccc2s1 — lower, 0.187
- O=C1c2ccccc2[C@](Cc2ccccc2I)(C(=O)O)[C@H](c2ccc(CO)cc2)N1C1CCCCC1 — lower, -0.018
